LMNA splice mod = qHTS Assay for Modulators of Lamin A Splicing; hit rate 0.01% among 200,000; AID 1487, 2009; HeLa LMNA splicing GFP/RFP minigene ratio, 48 h; Potency, µM (top dose mostly 46.1 µM), inactives show top-dose ratio change, negative = inhibition, most hits filed as inhibitors; active = well fitted inhibition curve with a large enough effect in the signal ratio, with a control signal flat, not every such curve was filed as active; inconclusive = small, poorly fitted or top-dose-only effect, or effect the other way, or a change in a side signal; the % refers to the signal ratio; also: potency is read from the fitted curve at half-maximal effect; % is scaled to controls: 0 for no effect and ±100 for the full control effect
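S3 HeLa cells stably expressing lamin A-EGFP splicing minigene plus DsRed2, 600 cells/well, 48 h compound exposure at 37C. Laser-scanning cytometry; analysed as GFP (500-530 nm)/RFP (575-640 nm) total intensity ratio; 0.5% DMSO vehicle.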
ALDH1A1 block = qHTS Assay for Inhibitors of Aldehyde Dehydrogenase 1 (ALDH1A1). Purified ALDH1A1, NADH fluorescence, propionaldehyde substrate. Potency, µM (doses to about 75.3 µM), without a hit: at the highest dose activity, negative = inhibition, usual class: inhibitors. hit rate 7.3% among 220,000; active = well fitted inhibition curve with a large enough effect, not every such curve was filed as active; inconclusive = small, poorly fitted or top-dose-only effect, or another doubt; inactive = no such curve, though single readings can be large or run the other way;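 also: potency is read from the fitted curve at half-maximal effect; plate controls were no enzyme wells and a reference inhibitor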
KDM4E inh = qHTS Assay for Inhibitors of Human Jumonji Domain Containing 2E (JMJD2E). JMJD2E catalytic domain, FDH-coupled NADH fluorescence (FDH is formaldehyde dehydrogenase). Potency, µM (top dose mostly 57.1 µM), without a hit: at the highest dose activity change, negative = inhibition, actives largely listed as inhibitors. hit rate 1.6% among 230,000; active = well fitted inhibition curve with a large enough effect, not every such curve was filed as active; inconclusive = small, poorly fitted or top-dose-only effect, or another doubt; inactive = no such curve, though single readings can be large or run the other way;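 also: potency is read from the fitted curve at half-maximal effect; 0% = wells with enzyme and -100% = buffer wells without enzyme; nearly all actives have a fitted effect of over 50% in size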
Target sequence (B2RXH2 1-337 limits assumed): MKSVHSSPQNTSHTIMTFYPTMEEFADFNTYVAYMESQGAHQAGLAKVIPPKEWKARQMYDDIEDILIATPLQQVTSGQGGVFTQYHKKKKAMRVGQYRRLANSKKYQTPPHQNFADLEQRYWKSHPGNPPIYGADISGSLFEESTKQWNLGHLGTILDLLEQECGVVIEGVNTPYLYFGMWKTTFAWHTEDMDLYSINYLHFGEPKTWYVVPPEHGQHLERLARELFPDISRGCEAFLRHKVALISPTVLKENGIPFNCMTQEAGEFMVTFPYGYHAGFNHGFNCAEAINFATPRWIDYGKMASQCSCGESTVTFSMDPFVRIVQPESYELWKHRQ
miR-21 reporter = qHTS Assay for Modulators of miRNAs and/orActivators of miR-21; HeLa miR-21 FLuc reporter, luciferase, 48 h; Potency, µM (series often up to 38.3 µM), without a hit: top-dose activity change, positive = activation, hits mostly activators; 340,000 tested, under 10 active;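 also: % of control where 0% means no effect; miR-21 action dims this reporter so a rising signal means less miR-21 action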
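HeLa cells endogenously expressing miR-21, stably carrying CMV-driven firefly luciferase with a downstream miR-21 binding site, 2000 cells/well. Titrations up to approximately 40 uM, 48 hours; luciferase luminescence read.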
Sfp inh = qHTS Assay for Inhibitors of Bacillus subtilis Sfp phosphopantetheinyl transferase (PPTase); 4'-phosphopantetheinyl transferase ffp (Bacillus subtilis), Q9F4F7; Biochemical Sfp PPTase activity, qHTS; Potency, µM, for inactives: largest response in the series, negative = inhibition, most hits filed as inhibitors; hit rate 3.5% among 310,000;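 also: the enzyme is Sfp with the accession as filed and its product quenches rhodamine fluorescence; potency is read from the fitted curve at half-maximal effect; 0% = enzyme reaction without inhibitor and -100% = no enzyme wells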
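Fluorescence-quenching assay: 15 nM Sfp-PPTase preincubated 15 min at room temperature with compound, then 5 uM rhodamine-CoA and 12.5 uM BHQ-2-labelled YbbR peptide added. Fluorescence (ex 525/em 598 nm) read at start and after 30 min; difference gives rate.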
G9a inh = qHTS Assay for Inhibitors of Histone Lysine Methyltransferase G9a; AID 504332, 2011; Potency, µM (top dose mostly 102 µM), for the others: at the highest dose activity, negative = inhibition, actives largely listed as inhibitors; hit rate 8.8% among 350,000; G9a H3K9 monomethylation, AlphaScreen, 2 h; also: potency is read from the fitted curve at half-maximal effect; % is scaled to controls: 0 for no effect and ±100 for the full control effect; nearly all actives have a fitted effect of over 75% in size
Target sequence (Q96KQ7 913-1193 limits assumed): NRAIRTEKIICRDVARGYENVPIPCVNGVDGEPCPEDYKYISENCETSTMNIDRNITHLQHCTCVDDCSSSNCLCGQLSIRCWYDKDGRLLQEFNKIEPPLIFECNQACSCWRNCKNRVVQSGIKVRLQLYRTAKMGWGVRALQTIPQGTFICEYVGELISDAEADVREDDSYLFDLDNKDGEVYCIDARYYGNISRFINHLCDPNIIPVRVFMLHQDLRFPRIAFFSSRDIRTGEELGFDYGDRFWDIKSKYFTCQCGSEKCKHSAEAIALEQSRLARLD
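Step 1: enzyme (final 20 nM) with compound, 15 min RT. Step 2: substrate peptide 500 nM and SAM 20 uM, 2 h RT. Step 3: anti-H3K9me1 antibody and AlphaScreen beads, 10 min, then plate read.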
An asterisk follows results filed as active; ? = inconclusive; · = no result shown; ! = not confirmed by another sample; [ ] = remark or other dose. The list is not random: actives were taken first. Their share in the collection is about 13%. Unless noted, calls follow the shape of the dose curve; as a rule, active = well fitted curve in the direction sought with a large enough effect; inconclusive = small, poorly fitted or top-dose-only effect, or another doubt; inactive = no such curve, though single readings can be large; an effect the other way counts as inactive or inconclusive.

SMILES | LMNA splice mod | ALDH1A1 block | KDM4E inh | miR-21 reporter | Sfp inh | G9a inh
CN1CCN(c2ccc(NC(=S)NC(=O)c3cccc4c(Cl)cccc34)cc2)CC1 | · | · | · | -2% | 4% | ?
COc1ccc(CNc2ncncc2-c2ccc(C(=O)N(C)C)cc2)c(OC)c1 | 1% | 4% | · | · | ? | 14%[0.501 µM]
CC(=O)c1cn(CC(=O)Nc2cccc(C)c2C)c2ccccc12 | ? | 6% | -2% | 20% | 45µM* | 4%
Cc1nc2ccccc2n1CCc1nc2c3ccccc3nc(=S)n2[nH]1 | 1% | 7% | -6% | -13% | 50µM* | 14µM*
Cc1ccc(/C=C2/C(=O)ON=C2c2ccccc2)o1 | · | -12% | 0% | -18% | 14µM* | 13µM*
CCOc1ccc(CC(=O)NCCc2sc3nc(-c4ccc(F)cc4)nn3c2C)cc1 | 11%[46 µM] | · | · | 4% | · | 10%[59 µM]
COc1cc(-c2nc(-c3ccccc3)c(-c3cc([N+](=O)[O-])ccc3C)[nH]2)cc(OC)c1OC | ? | -4% | -4% | ? | 5% | 10µM*
Cc1ccc(N2C(S)=C(C#N)C(=O)NC2c2ccco2)cc1 (stereo not drawn) | 14%[46 µM] | ? | -16% | 0% | -87% | 28µM*
Cc1cc(C)nc(N(C#N)CN2C(=O)c3ccccc3C2=O)n1 | 6% | 25µM* | 2% | 4% | 89µM* | 5%[12.7 µM]
CC(OC(=O)CCCN=C1NS(=O)(=O)c2ccccc21)C(=O)N(C)c1ccccc1 (stereo not drawn) | · | · | · | · | · | 40µM*
COCCNC(=S)N/N=C/c1ccc(N2CCOCC2)cc1 | ? | ? | -12% | 27% | -27% | 7%[59 µM]
O=C(Nc1ccc(C(F)(F)F)cc1)C1CCN(S(=O)(=O)c2ccc(N3CCCC3=O)cc2)CC1 | · | · | · | 3% | -20% | 20%
Cc1nc(N2CCCC2)c2c(C(=O)N3CCN(c4cccc(Cl)c4)CC3)c(C)oc2n1 | -5%[46 µM] | · | · | 25% | · | -9%[59 µM]
Cc1ccc(C(c2c(O)nc3n(c2=O)CCS3)c2c(O)nc3n(c2=O)CCS3)cc1 | -11% | ? | 2% | -3% | ? | 10µM*
NS(=O)(=O)c1ccc(NC(=S)NCc2cccs2)cc1 | 9%[46 µM] | ? | -19% | 1% | 20µM* | 35µM*
COc1ccc(S(=O)(=O)n2ccnc2)cc1C(C)(C)C | · | · | · | -8% | · | -34%[59 µM]
CCc1nn(CC(=O)N2CCN(c3cccc(C)c3C)CC2)c(=O)c2cc3occc3n12 | · | · | · | 0% | · | -8%[59 µM]
O=C1Oc2ccccc2C(=O)/C1=C/N1CCN(c2ccccc2F)CC1 | -23%[46 µM] | 18µM* | 2% | 6% | 20% | -14%
COc1ccc(-c2c(C)nn(Cc3ccccc3)c2N)cc1 | 19% | 2% | 5% | -6% | 6% | 45µM*
Cc1ccc2[nH]c3c(=S)nc[nH]c3c2c1 | -23% | 2% | 4% | -64% | 3% | 1.8µM*
CC(C)c1ccc(OCC(=O)NCc2ccccc2)cc1 | · | · | · | -8% | 15% | 5%
Cc1ccc([N+](=O)[O-])cc1NC(=S)NC(=O)c1cccnc1 | -4%[46 µM] | -6% | 2% | -1% | ? | -5%
N=c1nc(SCCC(=O)O)ss1 | -5% | ? | -2% | 15% | ? | 11µM*
C#CCOCCOCCOCCNc1nc(N2CCN(C(=O)[C@H](Cc3ccc(O)cc3)n3cc([C@@H](N)C(C)CC)nn3)CC2)nc(N2CCN(C(=O)[C@H](Cc3cc4ccccc4[nH]3)n3cc([C@@H](N)C(C)CC)nn3)CC2)n1 (stereo partly drawn) | · | -3% | ? | 5% | -29% | -112%[59 µM]
COc1ccc(C2C(C(C)=O)=C(O)C(=O)N2Cc2ccccc2)c(OC)c1 (stereo not drawn) | · | · | · | -8% | -1% | 50µM*
SMILES | LMNA splice mod | ALDH1A1 block | KDM4E inh | miR-21 reporter | Sfp inh | G9a inh
CCCOc1ccc(OC(=O)c2sc3ncn(Cc4cccc(F)c4)c(=O)c3c2C)cc1 | 23%[46 µM] | · | · | -1% | · | 0%[59 µM]
O=S(=O)(c1ccc(NC(=S)Nc2ccccc2)cc1)N1CCOCC1 | -3% | 20µM* | -20% | -4% | -21% | 79µM*
Nc1nc(-c2ccc(NC(=O)c3ccco3)cc2)cs1 | · | · | · | 0% | -23% | ?
Cc1cc(OCC(=O)NC2CC(C)(C)NC(C)(C)C2)c2c(C)cc(=O)oc2c1 | · | · | · | 0% | 8% | 3%[59 µM]
O=S1(=O)N=C(SCCO)c2ccccc21 | 3% | 13% | -7% | -1% | 12% | 79µM*
Cc1nc2sc(C(c3ccco3)N3CCN(c4ccccc4)CC3)c(O)n2n1 (stereo not drawn) | 5% | ? | -10% | -9% | ? | 45µM*
COc1cc(/C=C2\SC(=S)N(N3CCOCC3)C2=O)ccc1O | · | · | 1% | 1% | 2% | 20%[59 µM]
CN1CCN(C(=S)NC(=O)c2ccc(Br)cc2)CC1 | · | · | 3% | -10% | ? | 40µM*
COc1ccc(-c2nc(-c3cccc(C)c3)nc(Cl)c2C#N)cc1 | 3% | ? | -13% | -4% | 11% | 50µM*
Cc1cccc(C(=O)Nc2cc3nn(-c4ccc(C(C)C)cc4)nc3cc2C)c1 | · | · | · | -6% | · | -4%[59 µM]
CCCOc1ccc(/C=N/Nc2ccc(C(=O)O)cc2)c(OCCC)c1 | · | ? | ? | -69% | -27% | 40µM*
COC(=O)c1ccc(/C=N/NC(=O)C(=O)NCC2CCCO2)cc1 (stereo not drawn) | · | · | -3% | 1% | 7% | ·
Cc1cc(NC(=O)COC(=O)c2ccccc2[N+](=O)[O-])no1 | 3%[46 µM] | -2% | 0% | -3% | 15% | -22%

Source: PubChem BioAssay (National Center for Advancing Translational Sciences (NCATS))
